Mtb UGM inh: Mtb UDP-galactopyranose mutase inhibition; AID 504406; purified UGM, fluorescence polarization probe displacement; P9WIQ1; inhibition, % at 10 µM; 320,000 compounds, 0.06% hits; in the data active means inhibition above about 10%, passing the limit was not always enough; inconclusive means no clear call, values can overlap the other calls
Rv3671c protease: inhibitors of M. tuberculosis serine protease Rv3671c; inhibition, % at 5.96 µM; 320,000 compounds, 0.048% hits; P9WHR9; AID 2606; in the data active means inhibition above about 38%;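 further: extracellular domain of Rv3671c used as enzyme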
Target sequence (P9WHR9 whole entry, looked up, the tested form may be a part): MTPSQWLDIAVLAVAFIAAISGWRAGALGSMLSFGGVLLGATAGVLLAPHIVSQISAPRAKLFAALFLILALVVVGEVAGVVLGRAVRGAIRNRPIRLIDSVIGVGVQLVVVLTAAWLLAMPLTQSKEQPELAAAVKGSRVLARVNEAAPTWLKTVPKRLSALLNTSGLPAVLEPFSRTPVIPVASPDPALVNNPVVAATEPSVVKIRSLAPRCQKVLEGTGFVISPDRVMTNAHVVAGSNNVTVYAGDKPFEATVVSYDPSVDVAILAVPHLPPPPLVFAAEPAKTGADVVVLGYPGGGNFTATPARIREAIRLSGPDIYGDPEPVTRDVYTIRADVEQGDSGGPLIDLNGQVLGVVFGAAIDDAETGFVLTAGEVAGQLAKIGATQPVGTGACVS
Mtb hypoxia rep: reduces hypoxia-regulated biosensor signal in M. tuberculosis. fluorescence inhibition, % (test concentration not listed). 300,000 compounds, 0.1% hits. M. tuberculosis hypoxia-regulated fluorescent reporter, fluorescence; in the data active means fluorescence inhibition mostly above about 23%, no sharp cut-off; inactive means mostly below about 17%
RecA intein inh: inhibitors of M. tuberculosis RecA intein splicing. cell-free RecA intein splicing, fluorescence. inhibition, % (concentration not given with the values). AID 2221. 290,000 compounds, 0.75% hits; in the data active means inhibition above about 30%; inconclusive means no clear call, values can overlap the other calls
FadD28 binding: blocks FadD28 binding to the bisubstrate probe. AID 588549. 360,000 compounds, 0.22% hits. inhibition, % at 12.5 µM. fluorescence polarization; in the data active means inhibition above about 8.5%, passing the limit was not always enough; inconclusive means no clear call, values can overlap the other calls
Large screens that a line does not name were inactive. Only some compounds are listed: those with a hit (about 0.92% of all), similar ones and a draw of the others.

O=c1oc(-c2cccnc2)nc2ccccc12	none (no result: Mtb hypoxia rep)
COC(=O)COc1ccc(Cl)cc1C1Nc2ccccc2C(=O)N1c1ccc(OC)cc1 (stereo not given)	FadD28 binding 23.4
COc1ccc(C(c2c(C)n(C)n(-c3ccccc3)c2=O)c2c(C)n(C)n(-c3ccccc3)c2=O)cc1OC	none (no result: RecA intein inh)
CN(C1=C(N2CCCCC2)C(=O)c2ccccc2C1=O)c1ccccc1	none
COc1cc(/C=C2/C(=N)N3C(=NC2=O)SN=C3S(C)(=O)=O)ccc1OS(=O)(=O)c1ccccc1	none (no result: Mtb hypoxia rep, FadD28 binding)
O=C1c2ccccc2C(=O)c2c(O)c(O)cc(O)c21	FadD28 binding 47 (no result: Mtb UGM inh, RecA intein inh)
FC(F)(F)c1cc(CCN2CCNCC2Cc2ccccc2)cc(C(F)(F)F)c1 (stereo not given)	none (no result: Mtb UGM inh, Rv3671c protease, RecA intein inh, FadD28 binding)
CC1=NN(c2ccccc2)C(=O)C1=Cc1ccccc1	none (no result: Mtb UGM inh, Rv3671c protease, Mtb hypoxia rep, RecA intein inh)
COc1ccc(NC(=O)c2cc3c(-c4ccc(OC)c(OC)c4)nn(C)c3s2)cc1OC	FadD28 binding 26
CC(CC(=O)Nc1ccc(C)c(Cl)c1)=NNC(=O)Cc1cccs1	none (no result: Mtb UGM inh, Rv3671c protease, RecA intein inh, FadD28 binding)
C#CCNC(=O)C1=CC(c2ccc(Br)cc2)CC(OCCCCO)O1 (stereo not given)	none (no result: Mtb UGM inh, Rv3671c protease, RecA intein inh, FadD28 binding)
CC[n+]1c(C=CN(C)c2ccccc2)oc2ccc(Cl)cc21	none (no result: Mtb UGM inh, Rv3671c protease, RecA intein inh, FadD28 binding)
COc1ccc(-c2nn(C)c3sc(C(=O)NCc4ccco4)cc23)cc1OC	none
COc1ccc(N=Nc2nc3cc(Br)c(Br)cc3n2C)c(OC)c1	Mtb UGM inh 34 (no result: RecA intein inh)
CC(=O)Nc1ccc(/C=N\NC(=O)CNS(=O)(=O)c2ccc([N+](=O)[O-])cc2)cc1	FadD28 binding 9.3 (no result: Mtb hypoxia rep)
Cc1cc(C2C(C#N)=C(N)OC3=C2C(=O)CCC3)c(C)s1 (stereo not given)	none (no result: Mtb hypoxia rep)
NC(=O)COC(=O)C1c2ccccc2Oc2ccccc21	none
CC(=O)c1cccc(NC(=S)NC2CCCCCCC2)c1	FadD28 binding 14 (no result: Rv3671c protease)
O=C1NN(c2ccc(Br)cc2)C(=O)/C1=C\c1ccc(O)cc1O	FadD28 binding 15.8 (no result: Mtb hypoxia rep)
O=C(NN=Cc1ccc(O)c(O)c1O)/C(=C/c1ccc([N+](=O)[O-])cc1)NC(=O)c1ccccc1	none (no result: Mtb UGM inh, Rv3671c protease, RecA intein inh, FadD28 binding)
Cc1nc2ccccc2c2c1C(=O)N(C(C)C)C2=O	RecA intein inh 41.1
Cc1cccc(C(=O)c2cnc3ccccc3c2-c2ccccc2)c1	RecA intein inh 33
O=S(=O)(c1ccccc1)[C@@]1(c2ccccc2)CC2ON=C(c3cccc(Br)c3)C2C1 (stereo not given in full)	none (no result: Mtb UGM inh, Rv3671c protease, RecA intein inh, FadD28 binding)
COC(=O)[C@]1(Cc2ccccc2)N[C@H](CN(C)S(=O)(=O)c2ccc(-c3ccccc3)cc2)[C@@H]2C(=O)N(C)C(=O)[C@@H]21	FadD28 binding 11 (no result: RecA intein inh)
O=C(NC(NC(=S)Nc1ccc(Cl)cc1Cl)C(Cl)(Cl)Cl)c1cccc([N+](=O)[O-])c1 (stereo not given)	RecA intein inh 37
N=c1n(Cc2ccccc2)c2ccccc2n1CC(O)c1ccco1 (stereo not given)	FadD28 binding 13
CC(SCc1cc(=O)n2c([nH]c3ccccc32)c1C#N)C(=O)O (stereo not given)	FadD28 binding 10.3
Cc1ccc(Oc2coc3cc(OC(=O)c4cccs4)ccc3c2=O)cc1	none
COc1ccc(CCNC(=O)c2cc3c(=O)n4ccccc4nc3n(Cc3ccco3)c2=N)cc1OC	Mtb hypoxia rep 39
NC(=S)N=Nc1c(O)[nH]c2ccc(F)cc12	none
FC(F)(F)c1ccc(CN2CC3C(c4ccc(Cl)nc4)C4(c5ccccc5)CC3(C4)C2c2ccccc2)cc1 (stereo not given)	none (no result: Mtb UGM inh, Rv3671c protease, RecA intein inh, FadD28 binding)
COC(=O)[C@]1(CC(C)C)NC(c2ccc(-c3ccccc3)cc2)C2C(=O)N(C)C(=O)C21 (stereo not given in full)	none (no result: Mtb UGM inh, Rv3671c protease, RecA intein inh, FadD28 binding)
c1ccc(Sc2ncnc3ccccc23)cc1	RecA intein inh 40 (no result: Mtb hypoxia rep)
CCOc1ccccc1NC(=O)Nc1ccc2c(c1)OCO2	none
COC(CC1OC1C(O)COCc1ccccc1)OC (stereo not given)	none (no result: Mtb UGM inh, Rv3671c protease, RecA intein inh, FadD28 binding)
CCOc1cc(/C=C2/NC(=O)N(CC(=O)Nc3cccc(C)c3)C2=O)ccc1O	FadD28 binding 16.4 (no result: Mtb hypoxia rep)
COc1ccc(CNc2nc3ccccc3n2C)c(OC)c1	none
Cc1cc(C(=O)NN=Cc2cccc([N+](=O)[O-])c2O)n[nH]1	none (no result: Mtb UGM inh, Rv3671c protease, RecA intein inh, FadD28 binding)
COc1ccc(-n2nnnc2SCC(=O)c2ccc(O)c(O)c2)cc1	FadD28 binding 11.8 (not shown: Mtb hypoxia rep)
O=C1NN(c2ccc(Cl)c(Cl)c2)C(=O)/C1=C/c1ccc(-c2ccccc2C(=O)O)o1	FadD28 binding 13 (no result: Rv3671c protease)
CN(C)C/C=C/C(=O)Nc1cccc(-c2c[nH]c3ncnc(Oc4ccc(NC(=O)CC(=O)Nc5ccc(F)cc5)cc4F)c23)c1	FadD28 binding 19 (no result: Mtb hypoxia rep, RecA intein inh)
Fc1ccc(C=NNC(=S)Nc2cccnc2)cc1F	none (no result: Mtb UGM inh, Rv3671c protease, RecA intein inh, FadD28 binding)
CC(=O)/C=C1/C(=O)Nc2ccccc21	RecA intein inh 62.1
CC(C)(C)OC(=O)CCC(C(=O)NCCCCCCCCCCC(=O)N1CCN(C(=O)OC(C)(C)C)CC1)n1cc(CCCCCNC(=O)OC(C)(C)C)nn1 (stereo not given)	none (no result: Mtb UGM inh, Rv3671c protease, RecA intein inh, FadD28 binding)
COc1ccc(/C=C\C(=O)NCC(=O)NN=Cc2ccc(O)cc2O)cc1	none (no result: Mtb UGM inh, Rv3671c protease, RecA intein inh, FadD28 binding)
O=C1CSC(=S)N1/N=C/c1ccc(O)c(O)c1O	FadD28 binding 9.4 (no result: Mtb hypoxia rep)
CCN(CC)c1ccc(/C=C(\C#N)C(=O)c2ccc(Br)cc2)cc1	Mtb UGM inh inconclusive, FadD28 binding 28

Source: PubChem (several laboratories)
